We go through 8 compounds from PubChem BioAssay (EPA / NIEHS).

Structures are written as SMILES. Records with an inconclusive call do not appear. The source made the active and inactive calls. How the source made its calls, unless noted: active means hit-call score of the fitted dose curve at least 0.9, where 1 is the maximum; inactive means score below 0.9.

The target in assay [1] is Paired box protein Pax-6 (Homo sapiens) (UniProt P26367). The experiment in a line: ATG_Pax6_CIS: Attagene CIS-FACTORIAL HepG2 Assay for human Paired Box 6 (PAX6) (AID 2282956). As to conditions: HepG2 CIS-FACTORIAL PAX6 reporter transcription, RNA readout; actives raise or lower the signal. In short, it runs like this:
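Transient MRTU transfection of HepG2 → compound exposure 24 h → TriZol RNA, oligo(dT) RT → PCR, 6-FAM primer extension, HpaI cut → capillary electrophoresis; activity fitted both directions against DMSO.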

Assay [2] in a line: ATG_PXRE_CIS: Attagene CIS-FACTORIAL HepG2 Assay for human Pregnane X Receptor Element (PXRE) (AID 2282957). As to conditions: HepG2 Attagene CIS-FACTORIAL PXRE reporter, mRNA; actives raise or lower the signal. The method, boiled down: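 Multiplexed cis-reporter assay in transiently transfected human HepG2 cells; 24 h chemical exposure. Reporter transcripts quantified by RT-PCR with fluorescent labeling and capillary electrophoresis.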

Assay [3] is described as follows: ATG_PPRE_CIS: Attagene CIS-FACTORIAL HepG2 Assay for human Peroxisome Proliferator-activated Response Element (PPRE) (AID 2282958). As to conditions: HepG2 PPRE cis-element reporter, Attagene transcription factor profiling; actives raise or lower the signal. The method, boiled down:
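Cells are first transfected transiently with the multiplexed reporter library, then dosed for 24 h. Total RNA is reverse-transcribed, amplified, fluorescently end-labeled and HpaI-cut before capillary electrophoresis; activity is fitted bidirectionally against DMSO controls.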

A short description of assay [4]: ATG_Sox_CIS: Attagene CIS-FACTORIAL HepG2 Assay for human SRY-box transcription factor (SOX) (AID 2282960). As to conditions: HepG2 Attagene cis-factorial SOX reporter, mRNA; actives raise or lower the signal. In short, it runs like this:
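Transient MRTU transfection of HepG2; 24 h compound incubation; TriZol RNA, oligo(dT) RT, PCR, 6-FAM primer extension, HpaI cut, CE. Bidirectional fit, DMSO = baseline.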

The target of assay [5] is Transcription factor Sp1 (Homo sapiens) (UniProt P08047). The assay is described as follows: ATG_Sp1_CIS: Attagene CIS-FACTORIAL HepG2 Assay for human Specificity Protein 1 (Sp1) (AID 2282961). Particulars: HepG2 Sp1 cis-reporter transcription, actives raise or lower the signal. The method, boiled down: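 Endogenous Sp1 activity was gauged in human liver HepG2 cells bearing transfected reporter units under a cis-regulating promoter. After 24 h dosing, reporter mRNA was quantified by RT-PCR with capillary electrophoresis, and activity fitted bidirectionally versus DMSO.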
Chain of Transcription factor Sp1 (Homo sapiens) (P08047 whole entry, looked up): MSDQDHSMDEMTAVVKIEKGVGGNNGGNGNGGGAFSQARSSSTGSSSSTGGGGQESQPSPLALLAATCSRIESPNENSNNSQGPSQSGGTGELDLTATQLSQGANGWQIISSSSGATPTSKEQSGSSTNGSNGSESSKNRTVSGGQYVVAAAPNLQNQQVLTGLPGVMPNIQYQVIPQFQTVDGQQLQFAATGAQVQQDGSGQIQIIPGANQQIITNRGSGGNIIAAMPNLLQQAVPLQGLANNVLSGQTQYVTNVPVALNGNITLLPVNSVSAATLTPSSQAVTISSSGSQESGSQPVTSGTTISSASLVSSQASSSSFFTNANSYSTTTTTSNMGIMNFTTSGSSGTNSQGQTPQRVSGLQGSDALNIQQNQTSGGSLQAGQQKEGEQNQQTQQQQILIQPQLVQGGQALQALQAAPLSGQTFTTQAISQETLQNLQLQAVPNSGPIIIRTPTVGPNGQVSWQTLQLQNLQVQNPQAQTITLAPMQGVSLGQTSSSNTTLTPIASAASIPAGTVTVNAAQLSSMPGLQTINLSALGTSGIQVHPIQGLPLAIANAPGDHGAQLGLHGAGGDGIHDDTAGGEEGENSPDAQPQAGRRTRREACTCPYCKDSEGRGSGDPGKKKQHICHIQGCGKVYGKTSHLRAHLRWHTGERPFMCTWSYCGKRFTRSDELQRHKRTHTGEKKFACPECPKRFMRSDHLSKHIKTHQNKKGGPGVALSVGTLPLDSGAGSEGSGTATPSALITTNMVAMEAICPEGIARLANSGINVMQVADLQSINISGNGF

A short description of assay [6]: ATG_SREBP_CIS: Attagene CIS-FACTORIAL HepG2 Assay for human Sterol Regulatory Element Binding (SREBP) (AID 2282962). As to conditions: HepG2 Attagene cis-factorial SREBP reporter, mRNA; actives raise or lower the signal. The method, boiled down: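 Transfected HepG2 (cis-regulated reporter library, endogenous TFs) → compound 24 h → total RNA → oligo(dT) RT → reporter-specific PCR → FAM primer extension, HpaI cut → CE fluorescence. Fit bidirectional vs DMSO.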

In assay [7] the target is Signal transducer and activator of transcription 3 (Homo sapiens) (UniProt P40763). The experiment in a line: ATG_STAT3_CIS: Attagene CIS-FACTORIAL HepG2 Assay for human Signal Transducer and Activator of Transcription 3 (STAT3) (AID 2282963). Particulars: HepG2, Attagene cis-factorial STAT3 reporter transcription; actives raise or lower the signal. In short, it runs like this:
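After a 24 h compound incubation, total RNA from MRTU-transfected HepG2 cells was converted to cDNA and reporter sequences PCR-amplified, labelled and profiled by capillary electrophoresis. Gain and loss of signal were referenced to DMSO.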

Assay [8] is described as follows: ATG_TCF_b_cat_CIS: Attagene CIS-FACTORIAL HepG2 Assay for human T-Cell-Factor with beta-catenin (TCF/b-cat) (AID 2282965). Particulars: HepG2 TCF/beta-catenin cis-reporter transcription, actives raise or lower the signal. In short, it runs like this:
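Measured: reporter mRNA in HepG2 transiently transfected with cis-promoter reporter units, 24 h after chemical addition. Fitting was bidirectional, DMSO as negative control.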

Assay [9] can be described thus: ATG_TAL_CIS: Attagene CIS-FACTORIAL HepG2 Assay for human TAL Basal Promoter (AID 2282966).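 Further: background control endpoint measuring basal TAL promoter reporter mRNA not a specific factor.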 Particulars: HepG2 Attagene cis-factorial TAL promoter reporter; actives raise or lower the signal. In short, it runs like this:
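Steps: transfect HepG2 with multiple reporter transcription units; dose 24 h; isolate RNA, reverse-transcribe, PCR-amplify, label with 6-FAM, digest with HpaI; resolve by capillary electrophoresis. Bidirectional fitting against DMSO baseline.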

Assay [10] in a line: ATG_TGFb_CIS: Attagene CIS-FACTORIAL HepG2 Assay for human Transforming Growth Factor (TGF) (AID 2282967). Particulars: HepG2 Attagene CIS TGFb reporter, mRNA transcription; actives raise or lower the signal. The method, boiled down: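 Cells were dosed for 24 hours, after which total RNA was reverse-transcribed and reporter sequences amplified, labeled and sized by capillary electrophoresis. Activity was fitted in both directions against DMSO.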

A short description of assay [11]: ATG_VDRE_CIS: Attagene CIS-FACTORIAL HepG2 Assay for human Vitamin D Receptor Element (VDRE) (AID 2282968). As to conditions: HepG2 VDRE cis-reporter transcription, actives raise or lower the signal. In short, it runs like this:
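In transiently transfected HepG2 liver cells, gain or loss of reporter mRNA after 24 h exposure is scored relative to DMSO, using fluorescence detection by capillary electrophoresis of RT-PCR products.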

The target of assay [12] is Nuclear receptor subfamily 1 group I member 3 (Homo sapiens) (UniProt Q14994). The assay is described as follows: ATG_CAR_TRANS: Attagene TRANS-FACTORIAL HepG2 Assay for human Constitutive Androstane Receptor (CAR) (AID 2282969; active means hit-call score of the fitted dose curve at least 0.9, where 1 is the maximum;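 further: activators raise reporter mRNA above DMSO so AC50 marks induction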). Particulars: HepG2 Attagene TRANS-FACTORIAL CAR reporter. The method, boiled down:
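Readout is reporter mRNA induction, quantified by fluorescent primer extension and capillary electrophoresis after RT-PCR. Cells were HepG2 transiently carrying chimeric NR-Gal4 constructs with GAL4-UAS reporters, treated for 24 h; activity scored upward from DMSO.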

The target of assay [13] is X-box-binding protein 1 (Homo sapiens) (UniProt P17861). The assay is described as follows: ATG_Xbp1_CIS: Attagene CIS-FACTORIAL HepG2 Assay for human X-box Binding Protein 1 (XBP1) (AID 2282972). Particulars: HepG2 XBP1 cis-element reporter, Attagene multiplex; actives raise or lower the signal. In short, it runs like this:
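HepG2, transient MRTU transfection (cis-promoter driven), 24 h compound exposure. Total RNA → oligo(dT) RT → PCR → 6-FAM labeling → HpaI cut → CE. Bidirectional fit vs DMSO.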

Assay [14] can be described thus: ATG_TA_CIS: Attagene CIS-FACTORIAL HepG2 Assay for human TA Basal Promoter (AID 2282964). Particulars: HepG2 Attagene CIS-factorial TA basal promoter reporter; actives raise or lower the signal. In short, it runs like this:
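Steps: transfect HepG2 with MRTUs; dose 24 h; isolate RNA, DNase-treat, reverse-transcribe; PCR and FAM-label reporter cDNA; digest with HpaI 2h at 37 C; run capillary electrophoresis. Activity fitted both directions against DMSO.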

The target of assay [15] is Estrogen receptor (Homo sapiens) (UniProt P03372). The assay is described as follows: ATG_ERa_TRANS: Attagene TRANS-FACTORIAL HepG2 Assay for human Estrogen Receptor alpha (ERa) (AID 2282970; active means hit-call score of the fitted dose curve at least 0.9, where 1 is the maximum). As to conditions: HepG2 Attagene TRANS ERa GAL4 reporter, mRNA. In short, it runs like this:
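Multiplexed cell-based reporter format in HepG2: chimeric ERa-Gal4 protein drives GAL4-UAS reporter transcription. Fluorescent reporter mRNA quantified by capillary electrophoresis 24 hours after dosing; endpoint fitted as signal gain against DMSO.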

Assay [16] can be described thus: ATG_M_19_TRANS: Attagene TRANS-FACTORIAL HepG2 Assay for M19 Transcription Factor (Internal Marker) (AID 2282974; active means hit-call score of the fitted dose curve at least 0.9, where 1 is the maximum). Particulars: HepG2 Attagene TRANS-FACTORIAL M19 internal marker reporter. In short, it runs like this: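 Cells: human HepG2, transiently transfected with multiplexed reporter transcription units. Exposure: 24 h. Detection: RT-PCR of reporter mRNA with capillary electrophoresis. Analysis: gain-of-signal vs DMSO.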

For assay [17], the target named is Steroid hormone receptor ERR1 (Homo sapiens) (UniProt P11474). The assay is described as follows: ATG_ERRa_TRANS: Attagene TRANS-FACTORIAL HepG2 Assay for human Estrogen-Related Receptor alpha (ERRa) (AID 2282971; active means hit-call score of the fitted dose curve at least 0.9, where 1 is the maximum). As to conditions: HepG2 Attagene TRANS reporter, ERRa transactivation. In short, it runs like this:
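Signal gain relative to DMSO for an ERRa-Gal4 chimeric receptor, read as reporter mRNA by RT-PCR/capillary electrophoresis. Human HepG2 liver cells, transient multiplex reporter transfection, 24 h chemical exposure.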

Assay [18] is described as follows: ATG_GAL4_TRANS: Attagene TRANS-FACTORIAL HepG2 Assay for GAL4 (Internal Marker) (AID 2282976; active means hit-call score of the fitted dose curve at least 0.9, where 1 is the maximum). As to conditions: HepG2 Attagene TRANS GAL4 internal marker reporter. The method, boiled down: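 Liver HepG2 line bearing multiplexed GAL4-UAS reporter constructs; 24 h chemical treatment. Transcripts were quantified as fluorescent fragments on capillary electrophoresis after RT-PCR and HpaI cut, with activity fitted upward from DMSO.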

In assay [19] the target is Estrogen-related receptor gamma (Homo sapiens) (UniProt P62508). The experiment in a line: ATG_ERRg_TRANS: Attagene TRANS-FACTORIAL HepG2 Assay for human Estrogen-Related Receptor gamma (ERRg) (AID 2282977; active means hit-call score of the fitted dose curve at least 0.9, where 1 is the maximum;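 further: hits increase reporter signal over DMSO so potencies reflect activators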). As to conditions: HepG2 Attagene TRANS reporter, ERRg transactivation. In short, it runs like this: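 Transient HepG2 transfectants, 24 h compound exposure, GAL4-UAS reporter mRNA by RT-PCR/6-FAM labelling/capillary electrophoresis; positive direction vs DMSO.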
Chain of Estrogen-related receptor gamma (Homo sapiens) (P62508 whole entry, looked up, the tested form may be a part): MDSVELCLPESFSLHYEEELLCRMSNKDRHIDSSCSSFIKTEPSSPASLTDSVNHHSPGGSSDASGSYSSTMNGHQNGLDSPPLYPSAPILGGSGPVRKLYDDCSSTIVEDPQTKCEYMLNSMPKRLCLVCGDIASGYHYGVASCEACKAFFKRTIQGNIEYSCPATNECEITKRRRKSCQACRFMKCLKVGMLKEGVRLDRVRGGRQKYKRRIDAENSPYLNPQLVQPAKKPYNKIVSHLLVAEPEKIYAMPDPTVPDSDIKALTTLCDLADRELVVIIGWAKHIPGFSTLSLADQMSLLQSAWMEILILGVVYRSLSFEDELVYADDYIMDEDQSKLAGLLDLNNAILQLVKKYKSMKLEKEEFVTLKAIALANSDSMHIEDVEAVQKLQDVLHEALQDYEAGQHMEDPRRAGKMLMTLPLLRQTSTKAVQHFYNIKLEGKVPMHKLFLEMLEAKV

The AC50 is the concentration giving half of the maximal activity seen.

Chain of Paired box protein Pax-6 (Homo sapiens) (P26367 whole entry, looked up): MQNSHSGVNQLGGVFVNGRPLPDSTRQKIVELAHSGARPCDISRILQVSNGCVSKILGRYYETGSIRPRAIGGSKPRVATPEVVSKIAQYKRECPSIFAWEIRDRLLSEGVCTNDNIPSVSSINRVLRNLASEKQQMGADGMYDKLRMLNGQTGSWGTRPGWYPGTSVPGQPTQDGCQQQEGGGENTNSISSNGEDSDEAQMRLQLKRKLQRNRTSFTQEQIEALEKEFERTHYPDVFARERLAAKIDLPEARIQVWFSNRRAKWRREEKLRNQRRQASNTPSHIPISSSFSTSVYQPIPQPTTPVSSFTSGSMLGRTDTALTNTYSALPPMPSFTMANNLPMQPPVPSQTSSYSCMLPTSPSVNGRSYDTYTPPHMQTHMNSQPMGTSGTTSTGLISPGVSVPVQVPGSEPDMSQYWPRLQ
Chain of X-box-binding protein 1 (Homo sapiens) (P17861 whole entry, looked up): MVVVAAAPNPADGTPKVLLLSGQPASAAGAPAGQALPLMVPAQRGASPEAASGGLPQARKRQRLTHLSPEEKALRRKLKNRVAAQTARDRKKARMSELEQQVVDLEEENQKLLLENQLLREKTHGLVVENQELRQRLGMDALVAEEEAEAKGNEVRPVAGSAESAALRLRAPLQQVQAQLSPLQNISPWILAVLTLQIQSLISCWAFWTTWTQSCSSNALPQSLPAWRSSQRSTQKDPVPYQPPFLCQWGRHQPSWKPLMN
Chain of Signal transducer and activator of transcription 3 (Homo sapiens) (P40763 whole entry, looked up): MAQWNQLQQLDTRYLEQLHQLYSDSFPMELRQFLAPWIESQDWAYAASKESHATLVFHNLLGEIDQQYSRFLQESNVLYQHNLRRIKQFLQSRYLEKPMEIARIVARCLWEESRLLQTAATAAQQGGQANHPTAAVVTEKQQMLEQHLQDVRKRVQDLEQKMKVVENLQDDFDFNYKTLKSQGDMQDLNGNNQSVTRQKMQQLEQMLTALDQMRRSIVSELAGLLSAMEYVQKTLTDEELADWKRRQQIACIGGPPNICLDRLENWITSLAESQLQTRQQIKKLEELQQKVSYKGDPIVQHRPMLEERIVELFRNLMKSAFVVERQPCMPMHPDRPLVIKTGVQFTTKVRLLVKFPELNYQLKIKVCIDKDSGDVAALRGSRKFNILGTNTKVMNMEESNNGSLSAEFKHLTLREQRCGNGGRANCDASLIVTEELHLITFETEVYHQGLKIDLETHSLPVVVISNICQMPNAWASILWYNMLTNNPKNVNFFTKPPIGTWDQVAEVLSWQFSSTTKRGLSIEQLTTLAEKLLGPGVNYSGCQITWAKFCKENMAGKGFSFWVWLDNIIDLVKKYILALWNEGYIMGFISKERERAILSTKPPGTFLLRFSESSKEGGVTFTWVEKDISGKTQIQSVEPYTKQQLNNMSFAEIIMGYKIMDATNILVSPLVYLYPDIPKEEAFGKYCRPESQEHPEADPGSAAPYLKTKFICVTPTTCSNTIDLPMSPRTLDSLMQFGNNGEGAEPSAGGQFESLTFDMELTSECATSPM
Chain of Estrogen receptor (Homo sapiens) (P03372 whole entry, looked up, the tested form may be a part): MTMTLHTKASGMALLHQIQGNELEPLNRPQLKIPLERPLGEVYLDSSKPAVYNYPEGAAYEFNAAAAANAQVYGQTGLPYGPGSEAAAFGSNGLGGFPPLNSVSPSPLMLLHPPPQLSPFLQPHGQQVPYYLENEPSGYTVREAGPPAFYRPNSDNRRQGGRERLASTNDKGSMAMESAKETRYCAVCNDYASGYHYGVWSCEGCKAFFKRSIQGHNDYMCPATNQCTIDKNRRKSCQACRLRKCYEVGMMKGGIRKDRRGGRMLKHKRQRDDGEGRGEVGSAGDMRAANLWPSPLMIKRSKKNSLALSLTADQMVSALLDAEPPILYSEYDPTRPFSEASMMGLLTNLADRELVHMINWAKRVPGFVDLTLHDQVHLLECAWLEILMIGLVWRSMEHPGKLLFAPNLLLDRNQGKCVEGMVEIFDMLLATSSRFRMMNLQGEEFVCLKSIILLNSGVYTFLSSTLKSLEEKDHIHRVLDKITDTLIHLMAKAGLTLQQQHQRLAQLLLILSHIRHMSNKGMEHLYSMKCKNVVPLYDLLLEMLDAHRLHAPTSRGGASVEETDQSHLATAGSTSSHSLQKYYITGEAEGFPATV
Chain of Nuclear receptor subfamily 1 group I member 3 (Homo sapiens) (Q14994 whole entry, looked up, the tested form may be a part): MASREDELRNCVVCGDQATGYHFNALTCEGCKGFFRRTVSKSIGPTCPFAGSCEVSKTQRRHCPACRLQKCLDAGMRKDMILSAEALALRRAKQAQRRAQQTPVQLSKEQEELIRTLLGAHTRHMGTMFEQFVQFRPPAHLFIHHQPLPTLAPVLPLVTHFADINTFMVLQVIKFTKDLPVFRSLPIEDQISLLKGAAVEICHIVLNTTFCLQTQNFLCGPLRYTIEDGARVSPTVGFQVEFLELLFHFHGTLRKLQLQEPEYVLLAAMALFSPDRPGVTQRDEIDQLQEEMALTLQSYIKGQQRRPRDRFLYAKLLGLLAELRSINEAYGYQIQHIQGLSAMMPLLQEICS
Chain of Steroid hormone receptor ERR1 (Homo sapiens) (P11474 whole entry, looked up, the tested form may be a part): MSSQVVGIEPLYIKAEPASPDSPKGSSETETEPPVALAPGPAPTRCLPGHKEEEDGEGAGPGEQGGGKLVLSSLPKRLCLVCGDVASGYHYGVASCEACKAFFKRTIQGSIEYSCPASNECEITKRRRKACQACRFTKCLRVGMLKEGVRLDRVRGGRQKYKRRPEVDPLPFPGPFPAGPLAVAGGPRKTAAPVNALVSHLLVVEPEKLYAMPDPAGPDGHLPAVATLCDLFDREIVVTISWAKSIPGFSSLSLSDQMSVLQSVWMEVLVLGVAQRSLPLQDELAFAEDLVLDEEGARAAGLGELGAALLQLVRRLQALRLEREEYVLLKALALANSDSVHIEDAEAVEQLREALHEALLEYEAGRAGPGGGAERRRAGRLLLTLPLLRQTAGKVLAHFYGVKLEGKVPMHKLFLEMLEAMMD

In the case of `CC(CCO)CCCC(C)(C)O` (configuration not stated), the outcome in assay [1], in assay [2], in assay [3], in [4], in [5] and in assay [6] was inactive. Besides, the call in assay [7], in assay [8], in assay [9], in [10], in assay [11] and in [12] was inactive. Also, the compound was classed as inactive in [13].

As to `O=C1CCc2ccccc2O1`, the result in assay [1], in [2], in [3], in assay [4], in [5] and in assay [7] was inactive. Moreover, the compound was classed as inactive in assay [14], in assay [8], in [9], in assay [10], in assay [11] and in [13].

For the compound `CC(CCO)CCc1ccccc1` (configuration not stated), the compound was called inactive in assay [1], in [3], in assay [5], in assay [6], in [7] and in assay [8]. Also, the result in [9], in [10], in assay [11], in assay [13] and in assay [16] was inactive. For the same compound, the AC50 in assay [2] was 41.1 µM (active); in assay [15], 25.2 µM (active).

For the compound `NC(=O)Nc1ccc(Cl)cc1`, the compound was called inactive in assay [1], in assay [2], in assay [3], in assay [4], in assay [5] and in assay [6]. For the same compound, the compound was called inactive in [7], in assay [14], in [8], in [9], in assay [11] and in [12]. Also, the compound was classed as inactive in assay [15], in assay [17], in [13], in [16], in [18] and in assay [19].

With `CC(C)=CCC[C@](C)(O)[C@@H]1CC=C(C)CC1`, the compound was called inactive in assay [1], in [3], in assay [4], in assay [5], in [6] and in assay [7]. Moreover, the result in assay [14], in assay [8], in assay [9], in assay [11], in assay [12] and in assay [13] was inactive. In assay [16], the result was inactive. For the same compound, the AC50 in [2] is 11.1 µM (active).

On to `CCCOCC(C)O` (configuration not stated), for which the result in assay [1], in assay [3], in [4], in [5], in assay [6] and in [7] was inactive. The compound was called inactive in assay [14], in assay [8], in [9], in assay [10], in assay [11] and in assay [13]. For the same compound, the compound was called inactive in assay [18] and in [19]. Further, the AC50 in assay [2] is 25.5 µM (active).

On to `CCCCCC(CO)CCC` (configuration not stated), for which the outcome in assay [1], in [2], in assay [3], in assay [4], in assay [6] and in assay [7] was inactive. In addition, the compound was called inactive in assay [14], in assay [8], in assay [9], in [11] and in assay [16].

As for `O=Nc1ccc(Nc2ccccc2)cc1`, the AC50 is 33.4 µM (active) in assay [1]; 22.6 µM (active) in assay [2]; 47.6 µM (active) in assay [4]; 55 µM (active) in assay [5]; 33.4 µM (active) in assay [6]; 20.9 µM (active) in [8]. Moreover, the figures for the AC50 in [12] and in [15] were 26.7 µM (active) and 34.9 µM (active), respectively. In addition, the compound was called inactive in [3], in assay [7], in assay [14], in assay [9], in assay [10] and in [13]. In addition, the compound was classed as inactive in [16] and in [19].
